Source: PubChem BioAssay (NCATS)
Inconclusive results are not listed. A number with no mark means an inactive call. The source made the active and inactive calls. Calls come from the whole dose curve; as a rule, active = well fitted cell-killing curve with a large enough effect; inconclusive = small, poorly fitted or top-dose-only effect; inactive = flat fitted curve, though single readings scatter.

Test: COV-362 Cancer Cell Toxicity qHTS against the NCATS CANVASS Library (AID 1347352)
Details: COV-362 viability, CellTiter-Glo luminescence, 72 h; series mostly up to 38.3 µM; activity change, negative = cytotoxicity: at the top concentration
Procedure, shortened: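 Toxicity was measured as CellTiter-Glo luminescence after 72 h exposure to an 11-point compound series. Compound was added to 1000 cells/well 4 h after seeding.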
% is set by controls: 0 for no effect and ±100 for the full control effect; potency is the fitted concentration of half-maximal effect.

Structure (SMILES)	activity change, negative = cytotoxicity [%]	Potency
CC1=CC2CC[C@@H]3[C@@H](C)C[C@H](C)[C@@H](C1)N23 (stereo partly drawn)	0	
CC=C1CN(C=O)[C@H]2C[C@@H]1[C@@H](C(=O)OC)[C@@]13CCOC21Nc1ccccc13 (stereo partly drawn)	-4.8	
C[C@@H]1CC[C@@H](c2ccoc2)N2C[C@@]3(CC[C@@H]12)CS[C@@]1(CC[C@H]2[C@H](C)CC[C@@H](c4ccoc4)N2[C@@H]1O)C3		7.47 µM (active)
CCN1C[C@]2(C)CC[C@@H](O)[C@]34C1[C@H](C[C@H]23)C12CCC(CC14)[C@](O)(CO)[C@H]2O (stereo partly drawn)	4.23	
CO[C@@H](/C=C/CC/C=C/C(=O)O)[C@@H](O)[C@H](C)[C@@H](O)/C(C)=C/[C@H](C)C(=O)CCCC1CC(=O)NC(=O)C1	-11	
CCCC[C@@H]1CC[C@H]2CCCC(CCC)N12 (stereo partly drawn)	3.23	
C[C@]12CC(O)C3[C@@H](CCC4C[C@@H](O)CC[C@@]43CO)[C@@]1(O)CCC2C1=CC(=O)OC1 (stereo partly drawn)	-1.79	
CO[C@@H](/C=C/CC/C=C/C(=O)O)[C@@H](O)[C@H](C)/C=C(\C)[C@@H](O)[C@H](C)C(=O)CCCC1CC(=O)NC(=O)C1	1.63	
O=C(c1ccccc1O)c1[nH]c(Cl)c(Cl)c1-n1c(C(=O)c2ccccc2O)cc(Cl)c1Cl		2.11 µM (active)
CC[C@@H]1CN2CC[C@@]3(O)C(=Nc4cccc(OC)c43)[C@@H]2C[C@@H]1/C(=C\OC)C(=O)OC	-20.3	
c1ccc2c3c([nH]c2c1)CNCC3	-19.3	
CNCCc1ccccc1	0	
CCCCC[C@@H]1OC(=O)[C@@H](C)N(C)C(=O)[C@H](CCCCC)OC(=O)C(C)N(C)C(=O)[C@H](CCCCC)OC(=O)[C@@H](C)N(C)C(=O)[C@H](CCCCC)OC(=O)C(C)N(C)C1=O (stereo partly drawn)		9.41 µM (active)
